Experiment [1] can be described thus: compound effects on lung adenocarcinoma cell viability – A549, calcein-AM fluorescence, 48 h, basal, profiling panel (AID 1162). Further: test concentration not given here. The note with it: higher = more signal.
Experiment [2] is described as follows: compound effects on differentiated 3T3-L1 adipocyte viability – cell-based, 3T3-L1 adipocytes, calcein-AM fluorescence, 48 h, basal, profiling panel (AID 1163). Further: test concentration not given here. The following applies: 3T3-L1 adipocytes viability, higher = more signal.
Experiment [3] can be described thus: compound effects on hepatocellular carcinoma cell viability – HepG2, calcein-AM fluorescence, 48 h, basal, profiling panel (AID 1164). Further: test concentration not given here. The following applies: higher = more signal.
Experiment [4] is described as follows: compound effects on multiple myeloma cell viability – MM1S, calcein-AM fluorescence, 48 h, basal, profiling panel (AID 1165).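 Further: viability of MM1S multiple myeloma cells under basal unstimulated conditions; test concentration not given here.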 The note with it: higher = more signal.
Experiment [5] is described as follows: calcein-AM signal in unstimulated myeloma cells – cell-based, calcein-AM fluorescence, 48 h, PK04 Diversity Set, profiling panel (AID 1166).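 Further: cells grown under basal conditions without added stimulus; test concentration not given here.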 The note with it: RPMI8226 myeloma viability, higher = more signal.
A short description of experiment [6]: JC-1 mitochondrial signal, unstimulated HepG2 cells – cell-based, JC-1 fluorescence, 24 h, 100 nL compound, profiling panel (AID 1167). Further: test concentration not given here. The following applies: HepG2 mitochondrial potential, higher = more signal.
Experiment [7] is described as follows: JC-1 mitochondrial signal, unstimulated adipocytes – cell-based, JC-1 fluorescence, 3T3-L1 adipocytes, 24 h, 100 nL compound, profiling panel (AID 1168). Further: test concentration not given here. The following applies: JC-1 mitochondrial fluorescence, higher = more signal, called active from +8 up or from −8 down.
Experiment [8] is described as follows: JC-1 mitochondrial signal, unstimulated myeloma cells – cell-based, JC-1 fluorescence, RPMI8226, 24 h, 100 nL compound, profiling panel (AID 1169). Further: test concentration not given here. The note with it: JC-1 mitochondrial potential fluorescence, higher = more signal.
Experiment [9] in a line: JC-1 mitochondrial signal, unstimulated MM1S myeloma – cell-based, JC-1 fluorescence, 24 h, 100 nL compound, profiling panel (AID 1170). Further: test concentration not given here. The following applies: MM1S mitochondrial potential, higher = more signal.
The nature of experiment [10]: resazurin metabolic signal in A549 cells – cell-based, resazurin fluorescence, 24 h, PK04 Diversity Set, profiling panel (AID 1171). Further: test concentration not given here. The note with it: A549 viability, higher = more signal, called active from +8 up or from −8 down.
Experiment [11] can be described thus: resazurin metabolic signal in HepG2 cells – cell-based, resazurin fluorescence, 24 h, PK04 Diversity Set, profiling panel (AID 1172). Further: test concentration not given here. The following applies: HepG2 viability, higher = more signal. In general terms: Alamar Blue is a resazurin reagent that responds to reducing activity.
The nature of experiment [12]: budding yeast growth changes without added modifier – OD600, strain BY4716, 24 h, basal condition, primary screen (AID 1173). The following applies: S. cerevisiae BY4716 growth, OD600, 24 h; higher = more signal, called active from +8 up or from −8 down.
The nature of experiment [13]: viability profiling in MM1S myeloma cells – cell-based, resazurin fluorescence, basal, 24 h, PK04 Diversity Set, profiling panel (AID 1174). Further: test concentration not given here. The following applies: higher = more signal, called active from +8 up or from −8 down.
Experiment [14] addresses Dihydroorotate dehydrogenase (quinone), mitochondrial (Plasmodium falciparum (isolate 3D7)) (UniProt Q08210). Kind of experiment: inhibition of P. falciparum DHODH – biochemical, C-terminal His tag, absorbance 600 nm, primary screen (AID 1175).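 Further: recombinant parasite enzyme with a five histidine tag at its C terminus; test concentration not given here.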 The note with it: PfDHODH enzyme, DCIP absorbance 600 nm; higher = more signal, called active from +8 up or from −8 down.
Experiment [15] in a line: inhibition of PAO1 biofilm formation – strain PAO1, LB-PBS medium, absorbance 600 nm, primary screen (AID 1176). Further: test concentration not given here. The note with it: P. aeruginosa PAO1 growth/biofilm, A600, 12 h; higher = more signal.
The nature of experiment [16]: growth modulation of vineyard yeast isolate – strain RM11-1a, OD600, basal, 24 h, primary screen (AID 1177).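 Further: cultures grown under basal conditions with no added stressor; test concentration not given here.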 The following applies: S. cerevisiae RM11-1a growth, OD600, 24 h; higher = more signal, called active from +8 up or from −8 down.
Experiment [17] in a line: growth of efflux-deficient E. coli DRC39 – strain DRC39, OD650, 24 h, E. coli filamentation inducers, primary screen (AID 1178).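 Further: growth measured as culture turbidity by optical density at 650 nm; test concentration not given here.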 The following applies: E. coli DRC39 acrAB, higher = more signal, called active from +8 up or from −8 down.
The nature of experiment [18]: growth of efflux-deficient E. coli DRC39 – strain DRC39, OD650, 48 h, E. coli filamentation inducers, primary screen (AID 1179).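 Further: screen aims at cell division blockers that make cells filament.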 The following applies: E. coli DRC39 delta-acrAB growth, higher = more signal, called active from +8 up or from −8 down.
Experiment [19] can be described thus: viability profiling in RPMI8226 myeloma cells – cell-based, resazurin fluorescence, basal, 24 h, PK04 Diversity Set, profiling panel (AID 1180).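 Further: RPMI8826 multiple myeloma cell line at 5000 cells per well; test concentration not given here.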 The following applies: higher = more signal.
For experiment [20], the target named is E3 ubiquitin-protein ligase XIAP (Homo sapiens) (UniProt P98170). Description: small molecules binding XIAP protein – biophysical, small-molecule microarray, fluorescence 635 nm, primary screen (AID 1181).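 Further: score merges 667 nm emission and signal to noise over triplicate slides.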 The note with it: higher = more signal.
Sequence of E3 ubiquitin-protein ligase XIAP (Homo sapiens) (P98170 whole entry, looked up): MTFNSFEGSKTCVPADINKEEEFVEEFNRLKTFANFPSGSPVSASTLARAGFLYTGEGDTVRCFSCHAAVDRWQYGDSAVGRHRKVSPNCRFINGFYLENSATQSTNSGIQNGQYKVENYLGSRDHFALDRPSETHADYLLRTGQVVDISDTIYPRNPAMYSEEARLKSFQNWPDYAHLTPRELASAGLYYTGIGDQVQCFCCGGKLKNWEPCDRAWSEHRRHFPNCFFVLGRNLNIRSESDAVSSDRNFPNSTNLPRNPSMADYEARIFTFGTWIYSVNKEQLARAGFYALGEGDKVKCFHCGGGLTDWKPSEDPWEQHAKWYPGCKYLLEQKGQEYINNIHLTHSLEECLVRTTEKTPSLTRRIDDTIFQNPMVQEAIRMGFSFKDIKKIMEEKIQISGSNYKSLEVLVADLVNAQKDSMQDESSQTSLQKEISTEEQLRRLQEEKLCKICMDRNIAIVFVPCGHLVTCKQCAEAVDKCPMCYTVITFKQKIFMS

SMILES strings stand for the structures. “And” between values parts separate entries of the source, which are not always exact repeats. Identical values can stand only once. The source made the active and inactive calls. Unless noted, how the calls were made is not given here.

Sequence of Dihydroorotate dehydrogenase (quinone), mitochondrial (Plasmodium falciparum (isolate 3D7)) (Q08210 whole entry, looked up): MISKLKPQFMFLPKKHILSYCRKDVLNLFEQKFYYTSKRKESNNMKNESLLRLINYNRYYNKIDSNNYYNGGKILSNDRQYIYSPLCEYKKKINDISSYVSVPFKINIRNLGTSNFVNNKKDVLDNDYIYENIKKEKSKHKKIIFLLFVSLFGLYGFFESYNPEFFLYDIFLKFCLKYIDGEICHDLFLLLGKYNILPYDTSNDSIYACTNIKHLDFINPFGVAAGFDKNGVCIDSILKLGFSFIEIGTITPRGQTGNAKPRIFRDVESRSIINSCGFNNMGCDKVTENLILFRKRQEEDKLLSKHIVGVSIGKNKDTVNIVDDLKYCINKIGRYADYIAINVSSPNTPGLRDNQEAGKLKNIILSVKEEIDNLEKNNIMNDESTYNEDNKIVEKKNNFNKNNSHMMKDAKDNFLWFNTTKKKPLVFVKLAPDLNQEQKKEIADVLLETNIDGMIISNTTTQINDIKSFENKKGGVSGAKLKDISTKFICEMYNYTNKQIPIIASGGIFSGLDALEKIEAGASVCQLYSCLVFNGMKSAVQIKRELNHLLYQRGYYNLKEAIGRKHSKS

On to `CC(C)C(=O)N[C@@H]1CCCN1C(=O)C=Cc1ccccc1`, for which the z-score is 0.516 in experiment [1]; 0.709 in [2]; 0.546 in experiment [3]; 0.391 in experiment [4]; -0.463 in experiment [5]; -0.201 in experiment [6]. For the same molecule, the z-score in experiment [7] is -0.481 (inactive); in experiment [8], 0.119; in [9] it was 0.304; in experiment [10], -0.123 (inactive); in experiment [11], -0.0786; in experiment [12], -1.17 (inactive). The z-score in experiment [13] was -0.0492 (inactive); in experiment [15], 0.286 (inactive); in experiment [16] it was -1.19 (inactive); in experiment [17], 0.595 (inactive); in [18], -0.0803 (inactive); in experiment [19], 0.227. Further, the results for the composite z-score in [14] and in experiment [20] were -1.3 (inactive) and -0.113, respectively.

Turning to `C=CCN(CCCCC)C(=O)C(c1cccs1)N(CCOCCO)C(=O)/C=C\C(=O)O` (stereo not given), the z-score in experiment [1] was 0.457 and 0.414; in [2], 0.314 and -0.158; in experiment [3] it was 0.341 and 0.976; in experiment [4], 1.85 and 1.71; in experiment [5], 0.025 and 0.586; in experiment [6], 0.69 and -0.139. Besides, the z-score was 1.03 (inactive) and 0.45 (inactive) in experiment [7]; 0.0935 and -0.719 in experiment [8]; -0.512 and 0.0846 in [9]; -0.186 (inactive) and -0.954 (inactive) in [10]; -0.925 and -0.111 in experiment [11]; -0.397 (inactive) and -0.258 (inactive) in experiment [12]. Besides, the z-score in experiment [13] is -0.223 (inactive) and 0.149 (inactive); in [15] it was 0.0126 (inactive) and -0.401 (inactive); in experiment [16] it was -1.37 (inactive) and -1.48 (inactive); in [17] it was -0.388 (inactive) and 0.106 (inactive); in experiment [18], 0.526 (inactive) and 0.855 (inactive); in experiment [19] it was 0.096 and -0.165. Also, the composite z-score in experiment [14] is -1.15 (inactive) and -1.27 (inactive); in experiment [20], 0.548 and -0.0273.

Take `C=CCN(CCCC)C(=O)C(c1cccs1)N(C(=O)/C=C\C(=O)O)c1c(Cl)cccc1CO` (stereo not given): the z-score is -0.163 and -0.667 in experiment [1]; 0.441 and 0.526 in experiment [2]; -0.934 and -0.809 in [3]; 1.43 and 1.51 in experiment [4]; -0.097 and -0.435 in experiment [5]; -0.25 and -0.417 in experiment [6]. The z-score in [7] was -0.96 (inactive) and 0.0799 (inactive); in [8], 0.819 and 1.04; in experiment [9], -0.153 and -0.712; in [10], -0.352 (inactive) and 0.397 (inactive); in experiment [11], 0.766 and 0.197; in experiment [12] it was 0.405 (inactive) and -0.407 (inactive). Moreover, the z-score in [13] is -1.21 (inactive) and -0.193 (inactive); in [15], 0.991 (inactive) and 0.922 (inactive); in experiment [16] it was 0.201 (inactive) and 0.0171 (inactive); in [17], 0.591 (inactive) and 0.408 (inactive); in experiment [18] it was 0.339 (inactive) and 0.354 (inactive); in experiment [19], -0.101 and -0.108. Moreover, the composite z-score in experiment [14] was 0.005 (inactive) and 0.0035 (inactive); in [20], -0.0857 and -0.0807.

With `Cc1ccc(S(=O)(=O)OC[C@@H]2CN3[C@@H](CC[C@@H](C)[C@@H]3c3ccc(Br)cc3)C(=O)O2)cc1`, the z-score was -0.251 and 0.0448 in [1]; 0.0273 and 0.503 in [2]; 0.462 and 0.028 in [3]; -0.644 and 0.185 in [4]; -0.341 and -0.294 in experiment [5]; -0.735 and 0.438 in experiment [6]. Moreover, the z-score in experiment [7] is -0.303 (inactive) and 0.303 (inactive); in experiment [8], -0.883 and -0.68; in [9], 0.925 and 0.523; in experiment [10], -0.474 (inactive) and 0.371 (inactive); in experiment [11] it was -0.928 and 0.711; in [12], 0.212 (inactive) and 0.117 (inactive). Further, the z-score in [13] is 0.0032 (inactive) and 0.781 (inactive); in experiment [15], 0.487 (inactive) and -0.139 (inactive); in experiment [16], -0.0273 (inactive) and 0.72 (inactive); in experiment [17] it was 0.393 (inactive) and -1.04 (inactive); in experiment [18] it was 0.521 (inactive) and -0.956 (inactive); in experiment [19] it was -0.109 and 0.607. The composite z-score was -0.559 (inactive) and 0.188 (inactive) in experiment [14]; 1.69 and -0.0599 in [20].

Take `CC(CO)N1C(=O)[C@@H]2C3C(=O)OCCC=C[C@H]3OC23C=CCN(Cc2ccccc2)C(=O)[C@@H]13` (stereo not given in full): the z-score is 0.606 and 0.0694 in [1]; 0.888 and 0.458 in experiment [2]; 0.237 and 0.113 in experiment [3]; 0.34 and 0.311 in experiment [4]; -0.306 and -0.454 in experiment [5]; 0.567 and 0.15 in [6]. For the same molecule, the z-score was 0.932 (inactive) and 0.902 (inactive) in experiment [7]; -0.914 and 0.0338 in [8]; 0.789 and 0.282 in experiment [9]; 0.305 (inactive) and 0.147 (inactive) in [10]; 0.278 and -0.0236 in experiment [11]; 1.35 (inactive) and -1.28 (inactive) in experiment [12]. Also, the z-score was 0.533 (inactive) and 0.868 (inactive) in [13]; -1.35 (inactive) and -0.0684 (inactive) in experiment [15]; 1.57 (inactive) and -0.214 (inactive) in experiment [16]; 0.748 (inactive) and 0.632 (inactive) in experiment [17]; 0.453 (inactive) and 0.309 (inactive) in experiment [18]; 0.252 and 0.693 in experiment [19]. Besides, the composite z-score in experiment [14] is 0.113 (inactive) and -2.83 (inactive); in [20] it was -0.196 and 0.194.

For `C=CCN(Cc1ccccc1)C(=O)C1N(CCCCCCO)C(=O)C2C(C(=O)O)C3C=CC21O3` (stereo not given), the z-score in experiment [1] is -0.217 and 0.516; in experiment [2] it was 0.231 and 0.375; in experiment [3], -0.642 and -0.438; in experiment [4], -0.184 and -0.0762; in [5], 0.462 and 1.64; in experiment [6], -0.678 and -0.391. The z-score in experiment [7] was 0.201 (inactive) and 0.867 (inactive); in [8], -0.0429 and 0.0701; in experiment [9], -0.252 and -0.0839; in experiment [10], -0.0083 (inactive) and 0.239 (inactive); in experiment [11] it was -0.29 and 0.875; in [12] it was -0.356 (inactive) and -0.726 (inactive). Further, the z-score in experiment [13] was -0.231 (inactive) and 0.723 (inactive); in experiment [15], 0.95 (inactive) and 0.441 (inactive); in [16], -0.325 (inactive) and -0.784 (inactive); in experiment [17], 0.0108 (inactive) and 0.14 (inactive); in experiment [18], -0.187 (inactive) and -0.172 (inactive); in experiment [19] it was -0.615 and 0.439. The composite z-score in experiment [14] is -0.248 (inactive) and -1.43 (inactive); in experiment [20], 0.0898 and -0.395.

(Values after PubChem BioAssay.)
